Measurements as given in PubChem BioAssay (NCATS).
Several values for one entry are separate records, joined by “and”; a condition that tells them apart may be missing. Equal entries are not always repeated. Results filed as inconclusive are left out. More than one record can exist for a structure, and the calls need not agree. Activity calls are given as the source filed them. Calls come from the whole dose curve; as a rule, active = well fitted curve in the direction sought with a large enough effect; inconclusive = small, poorly fitted or top-dose-only effect, or another doubt; inactive = no such curve, though single readings can be large; an effect the other way counts as inactive or inconclusive.

Tests used:
[1] = test system: CRL-7250; assay: Cytotoxic Profiling of Annotated Libraries Using Quantitative High-Throughput Screening (AID 1296008); details: Five cell lines viability, CellTiter-Glo ATP luminescence, 48-72 h; max response: stronger effect = lower value; note: nearly all actives have a fitted effect of over 60% in size
Summary of the method: (§1)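 Cells exposed to compounds for 48 or 72 hr at 37 degrees Celsius. Viability read as ATP-coupled luminescence with CellTiter-Glo after 10 min at room temperature.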

[2] = test system: HaCat; assay: as above; details: Five cell lines viability, CellTiter-Glo ATP luminescence, 48-72 h; max response: stronger effect = lower value
Summary of the method: as §1

[3] = test system: KB-3-1; assay: as above; details: Five cell lines viability, CellTiter-Glo ATP luminescence, 48-72 h; max response: stronger effect = lower value
Summary of the method: as §1

[4] = test system: NIH3T3; assay: as above; details: Five cell lines viability, CellTiter-Glo ATP luminescence, 48-72 h; max response: stronger effect = lower value
Summary of the method: as §1

[5] = test system: MKL-1; assay: qHTS assay to identify novel small-molecules to repurpose for Merkel cell carcinoma treatment (AID 1296009); details: MCC and control cell lines, CellTiter-Glo viability, 72 h; series mostly up to 46 µM; note: nearly all actives have a fitted effect of over 60% in size
Summary of the method: (§2)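 CellTiter-Glo luminescence after 72 hr compound exposure at 37 degree celsius gave cell viability. Libraries NPC and MIPE were run as 8- and 11-point dose responses; RLUs normalized to DMSO (negative) and no-cell (cytotoxicity) controls.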

[6] = test system: MKL-2; assay: as above; details: MCC and control cell lines, CellTiter-Glo viability, 72 h; series mostly up to 46 µM
Summary of the method: as §2

[7] = test system: UISO; assay: as above; details: MCC and control cell lines, CellTiter-Glo viability, 72 h; series mostly up to 46 µM
Summary of the method: as §2

[8] = test system: WaGa; assay: as above; details: MCC and control cell lines, CellTiter-Glo viability, 72 h; series mostly up to 46 µM
Summary of the method: as §2

[9] = test system: CAOV3; assay: Primary qHTS to identify gynecologic anti-cancer compounds using libraries of approved drugs and bioactive compounds (AID 1345084); details: Gynecologic cancer cell panel viability, ATPlite luminescence, 48 h; series mostly up to 57.5 µM; note: nearly all actives have a fitted effect of over 55% in size
Summary of the method: (§3)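 Cytotoxicity screen measuring ATP content by luciferase luminescence. Each compound is applied at five concentrations for 48 h at 37 C with 5% CO2.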

[10] = test system: CASKI; assay: as above; details: Gynecologic cancer cell panel viability, ATPlite luminescence, 48 h; series mostly up to 57.5 µM
Summary of the method: as §3

[11] = test system: Es-2; assay: as above; details: Gynecologic cancer cell panel viability, ATPlite luminescence, 48 h; series mostly up to 57.5 µM
Summary of the method: as §3

[12] = test system: HeLa; assay: as above; details: Gynecologic cancer cell panel viability, ATPlite luminescence, 48 h; series mostly up to 57.5 µM
Summary of the method: as §3

[13] = test system: Hek293T; assay: as above; details: Gynecologic cancer cell panel viability, ATPlite luminescence, 48 h, control line for the selectivity index; series mostly up to 57.5 µM
Summary of the method: as §3

[14] = test system: HEK293; assay: Cytotoxic Profiling of Annotated Libraries Using Quantitative High-Throughput Screening (AID 1296008); details: Five cell lines viability, CellTiter-Glo ATP luminescence, 48-72 h; max response: stronger effect = lower value; note: nearly all actives have a fitted effect of over 60% in size
Summary of the method: as §1

[15] = test system: HACAT; assay: qHTS assay to identify novel small-molecules to repurpose for Merkel cell carcinoma treatment (AID 1296009); details: MCC and control cell lines, CellTiter-Glo viability, 72 h; at 44.8 µM (top of the series) unless noted; note: nearly all actives have a fitted effect of over 60% in size
Summary of the method: as §2

[16] = test system: HEK293T; assay: as above; details: MCC and control cell lines, CellTiter-Glo viability, 72 h; at 44.8 µM (top of the series) unless noted
Summary of the method: as §2

[17] = test system: MCC-13; assay: as above; details: MCC and control cell lines, CellTiter-Glo viability, 72 h; series mostly up to 46 µM
Summary of the method: as §2

[18] = test system: MCC-26; assay: as above; details: MCC and control cell lines, CellTiter-Glo viability, 72 h; series mostly up to 46 µM
Summary of the method: as §2

[19] = test system: NIH3T3; assay: as above; details: MCC and control cell lines, CellTiter-Glo viability, 72 h; series mostly up to 44.8 µM
Summary of the method: as §2

[20] = test system: C33A; assay: Primary qHTS to identify gynecologic anti-cancer compounds using libraries of approved drugs and bioactive compounds (AID 1345084); details: Gynecologic cancer cell panel viability, ATPlite luminescence, 48 h; series mostly up to 57.5 µM; note: nearly all actives have a fitted effect of over 55% in size
Summary of the method: as §3
% is set by controls: 0 for no effect and ±100 for the full control effect; potency is the fitted concentration of half-maximal effect.

Nc1ccc(-c2ccc3ncc4ccc(=O)n(-c5cccc(C(F)(F)F)c5)c4c3c2)cn1
inactive: max response [1] -76.7%
active: Potency [1] 46.1 nM | Potency [2] 2.64 µM and 2.91 µM | Potency [3] 4.2 nM and 65.1 nM | Potency [4] 20.9 nM and 103 nM | Potency [5] 148 nM | Potency [6] 132 nM | Potency [7] 33.2 nM | Potency [8] 372 nM | Potency [9] 631 nM | Potency [10] 1 µM | Potency [11] 316 nM | Potency [12] 2.51 µM | Potency [13] 316 nM

CCOC(=O)[C@H](CCc1ccccc1)N[C@@H](C)C(=O)N1CCCC1C(=O)O (some centres not stated)
inactive: max response [1] 3.69% | outcome [14] | outcome [2] | max response [3] 2.47% | outcome [4] | outcome [15] | outcome [16] | Potency [17] | Potency [18] | Potency [5] | Potency [6] | Potency [19] | Potency [7] | Potency [8]

Clc1ccc(C2(c3ccc(-c4cn[nH]c4)cc3)CCNCC2)cc1
inactive: outcome [2] | outcome [15] | Potency [18] | Potency [6]
active: Potency [1] 3.72 µM and 7.31 µM | Potency [14] 5.26 µM and 10.3 µM | Potency [2] 13 µM | Potency [3] 16.6 µM and 16.4 µM

CC1CCN(c2cc(N3CCN(C)CC3)ccc2NC(=O)c2cc(C#N)c[nH]2)CC1
inactive: outcome [1] | max response [14] 0.425% | max response [2] 2.9% | outcome [2] | max response [3] 9% and 4.39% | max response [4] 3.51% and 0.269% | outcome [15] | Potency [17] | Potency [18] | Potency [5] | Potency [6] | Potency [7] | Potency [8] | Potency [20] | Potency [9] | Potency [10] | Potency [11] | Potency [12] | Potency [13]

COc1cc2ncnc(Nc3cc(Br)c(O)c(Br)c3)c2cc1OC
inactive: max response [1] -9.02% and 1.18% | max response [14] 0.846% | outcome [14] | max response [2] -28.8% | outcome [3] | max response [4] -4.77% | outcome [4] | outcome [16] | Potency [17] | Potency [5] | Potency [19] | Potency [8] | Potency [20] | Potency [9] | Potency [10] | Potency [11] | Potency [12] | Potency [13]

CC(C)(OCc1nn(Cc2ccccc2)c2ccccc12)C(=O)O
inactive: max response [1] 1.06% | outcome [1] | max response [14] 0.564% | outcome [14] | max response [2] 3.78% | outcome [2] | max response [3] 5.01% and 9.63% | max response [4] 2.54% and 3.58% | outcome [15] | outcome [16] | Potency [17] | Potency [18] | Potency [5] | Potency [6] | Potency [7] | Potency [8] | Potency [20] | Potency [10] | Potency [11] | Potency [12] | Potency [13]

Cc1ccc2c(c1)c1c(n2CCc2ccc(C)nc2)CCN(C)C1
inactive: outcome [1] | max response [14] -7.19% | max response [2] -15.7% | outcome [2] | max response [3] 2.15% | max response [4] 1.43% | outcome [15] | Potency [17] | Potency [18] | Potency [5] | Potency [6] | Potency [7] | Potency [8] | Potency [12]
active: Potency [14] 14.6 µM

NS(=O)(=O)c1cc(Cl)c(Cl)c(S(N)(=O)=O)c1
inactive: max response [1] 0.0999% | outcome [1] | max response [14] 0.982% | outcome [14] | max response [2] -2.36% | outcome [2] | max response [3] 1.19% and 6.82% and 0.356% | max response [4] -19% and 0.0909% | outcome [15] | outcome [16] | Potency [17] | Potency [5] | Potency [6] | Potency [7] | Potency [8] | Potency [20] | Potency [9] | Potency [10] | Potency [11] | Potency [12] | Potency [13]

COc1nc(C)cnc1NS(=O)(=O)c1cccnc1-c1ccc(-c2nnco2)cc1
inactive: max response [1] 1.92% and 1.59% | outcome [14] | max response [2] 3.49% | outcome [2] | max response [3] -0.147% | outcome [3] | max response [4] -2.15% | outcome [4] | outcome [15] | outcome [16] | Potency [17] | Potency [5] | Potency [6] | Potency [19] | Potency [7] | Potency [8] | Potency [20] | Potency [9] | Potency [10] | Potency [11] | Potency [12] | Potency [13]

c1ccc(CNc2nc(N3CCOc4ccccc43)nc3c2CCCC3)cc1
inactive: max response [1] 3.99% | outcome [1] | max response [2] -18.6% and -15.3% | max response [3] 8.67% and -13.6% | max response [4] 3.56% | outcome [4] | Potency [17] | Potency [18] | Potency [5] | Potency [6] | Potency [19] | Potency [7] | Potency [8] | Potency [20] | Potency [9] | Potency [10] | Potency [11] | Potency [12] | Potency [13]

CNc1nc(Nc2ccc(C(=O)N3CCOCC3)cc2OC)ncc1Cl
inactive: max response [1] 2.63% and -2.16% | max response [14] 3.56% and -22.4% | outcome [2] | max response [3] -5.95% | outcome [3] | outcome [15] | Potency [17] | Potency [5] | Potency [6] | Potency [7] | Potency [8] | Potency [20] | Potency [10] | Potency [11] | Potency [12] | Potency [13]
